High-throughput results as filed in PubChem BioAssay.
The list is not random: actives were taken first. Their share in the collection is about 12%.
HP1b binding inh: HP1-beta chromodomain-methylated histone interaction inhibition; P83916; AlphaScreen HP1-beta / biotin-H3K9me3 peptide binding; Potency, µM (highest dose often 114 µM), inactives show top-dose activity change, negative = inhibition, actives largely listed as inhibitors; 390,000 compounds, 0.56% hits; note: nearly all actives have a fitted effect of over 70% in size
Target sequence (P83916 whole entry, looked up): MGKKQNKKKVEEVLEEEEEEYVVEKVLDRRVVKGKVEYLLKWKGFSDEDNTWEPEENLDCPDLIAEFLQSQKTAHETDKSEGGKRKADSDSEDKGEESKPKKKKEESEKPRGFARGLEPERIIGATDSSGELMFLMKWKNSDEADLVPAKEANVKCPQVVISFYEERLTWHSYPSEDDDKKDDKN
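HP1-beta protein (50 nM final) preincubated 30 min at room temperature with biotinylated H3(1-18)K9me3 peptide (50 nM) in PBS pH 7.4, 0.01% Tween-20, then compound added for 30 min. AlphaScreen streptavidin donor/nickel chelate acceptor beads (10 ug/mL final), 30 min dark, luminescence read.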
BAZ2B inh: blocks human BAZ2B; Potency, µM (doses to about 114 µM), for the others: at the top dose activity change, negative = inhibition, usual class: inhibitors; Q9UIF8; AlphaScreen BAZ2B-H3K14Ac peptide displacement; 360,000 compounds, 4.4% hits; note: % is set by controls: 0 for no effect and ±100 for the full control effect; nearly all actives have a fitted effect of over 60% in size
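Complex of BAZ2B and biotin-H3K14Ac (50 nM apiece) forms over 30 min at RT, then faces library compounds up to 110 uM for another 30 min; AlphaScreen beads added, 20 min dark incubation, luminescence read.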
JMJD2A Tudor inh: blocks the human JMJD2A Tudor domain | O75164 | AlphaScreen JMJD2A-Tudor / H3K4me3 peptide binding | Potency, µM (titrated, usually from 114 µM), inactives show at the highest dose activity change, negative = inhibition, most hits filed as inhibitors | 390,000 compounds, 4.4% hits; note: % is set by controls: 0 for no effect and ±100 for the full control effect; nearly all actives have a fitted effect of over 50% in size
G9a inh: G9a (human) methyltransferase inhibition. Q96KQ7. G9a H3K9 monomethylation, AlphaScreen, 2 h. Potency, µM (top dose mostly 102 µM), without a hit: at the top dose activity, negative = inhibition, actives largely listed as inhibitors. 350,000 compounds, 8.8% hits. AID 504332; note: % is set by controls: 0 for no effect and ±100 for the full control effect; nearly all actives have a fitted effect of over 75% in size
Target sequence (Q96KQ7 913-1193 limits assumed): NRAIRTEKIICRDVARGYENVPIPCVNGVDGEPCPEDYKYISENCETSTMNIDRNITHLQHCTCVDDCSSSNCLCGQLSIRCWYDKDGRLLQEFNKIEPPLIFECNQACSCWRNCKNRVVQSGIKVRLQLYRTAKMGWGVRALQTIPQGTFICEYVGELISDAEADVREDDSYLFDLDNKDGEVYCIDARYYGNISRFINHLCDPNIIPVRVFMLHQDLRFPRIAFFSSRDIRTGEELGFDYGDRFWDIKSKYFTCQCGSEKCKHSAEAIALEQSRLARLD
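Signal arises when biotinylated H3K9 peptide, once monomethylated, bridges streptavidin donor and antibody-captured acceptor beads. Enzyme at 20 nM was preincubated 15 min with test compounds; peptide 500 nM and SAM 20 uM then reacted for 2 h.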
L3MBTL1 inh-1: blocks human L3MBTL1; 230,000 compounds, 0.66% hits; AID 485360; Potency, µM (doses to about 57.1 µM), without a hit: at the highest dose activity, negative = inhibition, hits mostly inhibitors; AlphaScreen L3MBTL1–H3K9me1 peptide binding; note: % is set by controls: 0 for no effect and ±100 for the full control effect; nearly all actives have a fitted effect of over 60% in size
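L3MBTL1 50 nM + b-AHA-H3(1-15)K9me1 75 nM, 30 min RT; compound added, 30 min RT; streptavidin donor/Ni-chelate acceptor beads 10 ug/mL each final, 30 min RT dark; AlphaScreen read.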
Sfp inh: Sfp phosphopantetheinyl transferase inhibition | Q9F4F7 | Biochemical Sfp PPTase activity, qHTS | Potency, µM, without a hit: largest response in the series, negative = inhibition, actives largely listed as inhibitors | 310,000 compounds, 3.5% hits | AID 1490;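 note: the enzyme is Sfp with the accession as filed and its product quenches rhodamine fluorescence; 0% = enzyme reaction without inhibitor and -100% = no enzyme wells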
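Reaction rates are the 30-min fluorescence difference (ex 525, em 598 nm) in wells containing 15 nM Sfp, 5 uM rhodamine-CoA and 12.5 uM BHQ-2-YbbR at pH 7.6 with 10 mM MgCl2.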
L3MBTL1 inh-2: L3MBTL1 binding inhibition validated; 500 compounds, 91% hits; Potency, µM, most hits filed as inhibitors; L3MBTL1 methyl-lysine binding inhibition, biochemical qHTS; AID 540279; shares compounds with L3MBTL1 inh-1; note: nearly all actives have a fitted effect of over 70% in size
L3MBTL1 ctr: counter-screen for L3MBTL1 inhibitors: AlphaScreen signal interference. shares compounds with L3MBTL1 inh-1. AlphaScreen counterscreen, signal inhibition. Potency, µM (titrated, usually from 57.1 µM), inactives show at the highest dose activity change, negative = inhibition, most hits filed as inhibitors. 500 tested, under 10 active; note: 0% is about no effect
Numbers without * were called inactive; ? = inconclusive; / = no result shown; ! = not active in a repeat; [ ] = dose if it differs, or a comment. Calls come from the whole dose curve; as a rule, active = well fitted curve in the direction sought with a large enough effect; inconclusive = small, poorly fitted or top-dose-only effect, or another doubt; inactive = no such curve, though single readings can be large; an effect the other way counts as inactive or inconclusive. Potency is the fitted concentration of half-maximal effect.

SMILES | HP1b binding inh | BAZ2B inh | JMJD2A Tudor inh | G9a inh | L3MBTL1 inh-1 | Sfp inh | L3MBTL1 inh-2 | L3MBTL1 ctr
COc1ccc(CNC(=O)c2cnc(C)cn2)cc1 | 17% | 50µM* | -30% | -2%[59 µM] | 22µM* | 15% | 17* | 13%
O=C(O)CCCCCn1c(SCC(=O)c2ccc(O)c(O)c2)nc2ccsc2c1=O | -2% | ? | ? | 79µM* | 32µM* | -13% | 3* | -1%
COC(=O)\C(C(C)=O)=C(/C=C/C=C/N(C)C)N(C)C | -5% | 35µM* | ? | ? | 14µM* | 2% | 6.7* | 19%
Cc1ccnc2ccc(P(=O)(c3ccccc3)c3ccccc3)cc12 | / | -16% | / | 9% | 6% | 15% | / | /
CCNc1nc(NCC)n2c(SCC(=O)Nc3ccc(F)cc3)nnc2n1 | 10% | ? | -18% | ? | 28µM* | / | ? | 18%
Cc1cccc(C)c1NC(=O)CSc1nnc(-c2ccco2)c(-c2ccco2)n1 | 50µM* | 2.5µM* | 25µM* | 19%[0.501 µM] | 2.8µM* | 11µM* | 2.7* | -29%
O=C(O)c1ccc2[nH]c3c(c2c1)CSCC3 | 33% | -3% | -12% | ? | 32µM* | 40µM* | 13* | 2%
Nc1ccc2nc(-c3ccccn3)[nH]c2c1 | 25% | 45µM* | ? | ? | 28µM* | 5% | 7.5* | ?
CCc1ccc(NC(=O)CCn2c(-c3ccc(OC)cc3)cc(C(C)=O)c2C)cc1 | 31% | -27% | -21% | ? | / | / | / | /
CCCCC1(C)OC(=O)C(=Cc2ccc(-c3ccc(Cl)c(C(=O)O)c3)o2)C(=O)O1 (stereo not given) | 28% | -32% | -7% | / | 7.9µM* | 45µM* | 13* | 1%
CC[C@H](C)[C@H](NC(=O)[C@H](Cc1ccccc1)NC(=O)[C@H](CCC(=O)O)NC(=O)[C@H](CCCCN)NC(=O)[C@H](C)NC(=O)[C@H](C)NC(=O)[C@H](CCC(N)=O)NC(=O)CNC(=O)[C@H](CCC(=O)O)NC(=O)[C@H](CC(C)C)NC(=O)[C@H](Cc1ccc(O)cc1)NC(=O)[C@H](CO)NC(=O)[C@H](CO)NC(=O)[C@@H](NC(=O)[C@H](CC(=O)O)NC(=O)[C@H](CO)NC(=O)[C@@H](NC(=O)[C@H](Cc1ccccc1)NC(=O)[C@@H](NC(=O)CNC(=O)[C@H](CCC(=O)O)NC(=O)[C@H](C)NC(=O)[C@@H](N)Cc1cnc[nH]1)[C@@H](C)O)[C@@H](C)O)C(C)C)C(=O)N[C@@H](C)C(=O)N[C@@H](Cc1c[nH]c2ccccc12)C(=O)N[C@@H](CC(C)C)C(=O)N[C@H](C(=O)N[C@@H](CCCCN)C(N)=O)C(C)C | / | / | / | / | / | 3% | / | /
CCCCCCNC(=O)c1cc(-c2ccco2)nc2ccccc12 | 22µM* | 35µM* | 20µM* | 8.9µM* | 14µM* | ? | 7.5* | 8%
Cn1nc2c(c1C(=O)O)CCCC2 | 13% | -36% | ? | ? | 5.6µM* | 10% | 15* | 15%
O=C(O)c1cc(-c2ccco2)nc2ccc(Br)cc12 | 56µM*! | 11% | 13µM*! | 3.5µM* | 4.5µM* | 13µM*! | 2.4* | 1%
CCOC(=O)CSc1nc2sc3c(c2c(=O)n1Cc1ccccc1)CC(C)CC3 (stereo not given) | 50% | 2% | -16% | 6%[59 µM] | / | / | / | /
COC(=O)N1CCC2(CC1)CN(C(=O)Nc1ccccc1)C2 | / | / | / | 0%[12.7 µM] | / | 14% | / | /
COC(=O)c1c(C)nc(C)c(C(=O)OC)c1-c1ccc(OC)c(OC)c1 | -1% | -2% | -10% | 4% | 3% | 20% | / | /
O=C(O)c1cccc(-c2ccc(/C=c3/sc4nc5ccccc5n4c3=O)o2)c1 | ? | 25µM* | 22µM* | 7.9µM* | 3.5µM* | ? | 2.7* | 50%
Nc1c(C(=O)OCC(=O)Nc2cccc([N+](=O)[O-])c2)[nH]c(=O)[nH]c1=O | 13% | / | 79µM* | / | 32µM* | / | 24* | 8%
C/C(CC(=O)Nc1ccc(C)c(Cl)c1)=N\NC(=O)c1cccc(O)c1 | 41% | -16% | -8% | / | -4% | -1% | / | /
CN(CCC#N)C(=O)COC(=O)c1c2c(nc3ccccc13)/C(=C/c1ccco1)CC2 | ? | 45µM* | 89µM* | 22µM* | 10µM* | -75% | 2.1* | ?
CC(=O)Oc1ccc(C(=O)O)cc1OC(C)=O | 48% | ? | -1% | 12%[59 µM] | -8% | -18% | / | /
COc1ccc(NC(=O)c2ccccc2)cc1 | 16% | -23% | -27% | -1%[0.501 µM] | -10% | / | / | /
Cc1ccc(N2NC(=O)/C(=C/c3ccc(-c4ccc(Cl)c(C(=O)O)c4)o3)C2=O)cc1 | -7% | ? | ? | 45µM* | 28µM* | 0% | 11* | -2%
Cc1cc(C)n(-c2nc3ccccc3n3nnnc23)n1 | 30% | 0% | -7% | ? | / | 16% | / | /
SMILES | HP1b binding inh | BAZ2B inh | JMJD2A Tudor inh | G9a inh | L3MBTL1 inh-1 | Sfp inh | L3MBTL1 inh-2 | L3MBTL1 ctr
O=C(Nc1nc(-c2ccccn2)cs1)C1COc2ccccc2O1 (stereo not given) | 44% | 20µM* | 56µM* | -3%[59 µM] | 11µM* | 18% | 12* | -65%
O=c1c(/C=N/Nc2ccccc2)c(Sc2nnnn2-c2ccccc2)nc2ccccn12 | 9% | 7% | -15% | -13%[12.7 µM] | / | 6% | / | /
Cc1cc(C)c(S(=O)(=O)Nc2ccc3oc4c(c3c2)CCCC4)cc1C | 17% | -29% | ? | ? | / | / | / | /
O=C(O)c1cc(C(=O)O)cc(-c2ccc(/C=c3/sc4nc5ccccc5n4c3=O)o2)c1 | 16µM* | 20µM* | 22µM* | 2µM* | 1.8µM* | 7.1µM* | 3.4* | -5%
O=C(CCSCc1cccc(Cl)c1)N1CCN(c2ccc(Cl)cc2)CC1 | 30% | 15% | -6% | -4%[59 µM] | / | / | / | /
CC(=O)Nc1ccc2nc3c(=O)n(C)c(=O)n(C)c3nc2c1 | -9% | ? | 79µM* | 40µM* | 25µM* | ? | 24* | 5%
OCc1cccc(Cl)c1Cl | / | / | / | / | / | -8% | / | /
O=c1c2ccccc2c(=O)n(-c2ccccc2)n1-c1ccccc1 | 24% | / | -9% | / | / | / | / | /
COc1ccc(CNC(=O)c2cc3c(=O)n(Cc4cccnc4)ccc3nc2C)cc1 | 27% | -9% | -12% | 15%[59 µM] | / | / | / | /
O=C(Nc1ccc(N2CCOCC2)cc1N1CCOCC1)c1ccc([N+](=O)[O-])cc1 | 24% | 2% | -11% | -1% | 0% | 20% | / | /
COc1ccc(C2CC(=O)Nc3ccccc3S2(=O)=O)cc1OC (stereo not given) | 2% | 24% | -18% | -5%[2.33 µM] | 11µM* | -10% | ? | 1%
CN(CCc1ccccn1)c1ccccc1 | -20% | / | -29% | / | / | / | / | /
